This is an account of results in PubChem BioAssay (EPA / NIEHS).

Inconclusive results are not listed. Active and inactive are the calls of the source. Rule for the calls: active = hit-call score of the fitted dose curve at least 0.9, where 1 is the maximum; inconclusive = response in the unintended direction; inactive = score below 0.9.

The experiment deals with Cytochrome P450 3A4 (Homo sapiens) (UniProt P08684). Briefly: NVS_ADME_hCYP3A4: NovaScreen (NVS) CYP450-related Enzyme Activity (ADME) Assay for human CYP3A4 (AID 2283110). The method, then: NVS_ADME_hCYP3A4 is a biochemical, single-readout assay that uses extracted gene-proteins from insect cells in a cell-free assay. Measurements were taken 0.33 hour after chemical dosing in a 96-well plate.NVS_ADME_hCYP3A4 is one of one assay component(s) measured or calculated from the NVS_ADME_hCYP3A4 assay. It is designed to make measurements of enzyme activity, a form of enzyme reporter, as detected with fluorescence intensity signals by Fluorescence technology.Data from the assay component NVS_ADME_hCYP3A4 was analyzed into 1 assay endpoint. This assay endpoint, NVS_ADME_hCYP3A4, was analyzed in the positive analysis fitting direction relative to Acetonitrile as the negative control and baseline of activity. Using a type of enzyme reporter, loss-of-signal activity can be used to understand changes in the enzymatic activity as they relate to the gene CYP3A4. Furthermore, this assay endpoint can be referred to as a primary readout, because this assay has produced multiple assay endpoints where this one serves a enzymatic activity function. To generalize the intended target to other relatable targets, this assay endpoint is annotated to the cyp intended target family, where the subfamily is xenobiotic metabolism.
Sequence of Cytochrome P450 3A4 (Homo sapiens) (P08684 whole entry, looked up): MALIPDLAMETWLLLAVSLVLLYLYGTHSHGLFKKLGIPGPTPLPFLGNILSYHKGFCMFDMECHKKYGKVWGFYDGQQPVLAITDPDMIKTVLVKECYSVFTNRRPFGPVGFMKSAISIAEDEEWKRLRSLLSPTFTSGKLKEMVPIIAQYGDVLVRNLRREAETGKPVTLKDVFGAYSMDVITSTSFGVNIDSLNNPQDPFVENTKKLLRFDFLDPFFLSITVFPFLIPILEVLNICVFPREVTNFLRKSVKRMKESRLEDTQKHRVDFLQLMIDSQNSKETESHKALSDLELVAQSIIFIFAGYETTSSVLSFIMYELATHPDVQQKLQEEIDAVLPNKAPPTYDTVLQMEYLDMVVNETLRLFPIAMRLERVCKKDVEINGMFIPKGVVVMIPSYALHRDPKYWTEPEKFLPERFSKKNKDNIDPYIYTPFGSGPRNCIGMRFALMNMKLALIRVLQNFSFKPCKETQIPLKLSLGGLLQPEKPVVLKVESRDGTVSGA
Binding assays used specific radioligands (tritiated, iodinated) with non-radioactive competitive displacement ligands in agonist or antagonist protocols (as indicated) and various reference compounds and inhibitors to titrate specific binding to receptors and transporters. Most enzyme assays (CYPs, kinases, phosphatases, proteases, HDACs) used recombinant protein and specific substrates (fluorescence mostly, some colorimetric and radioactive) and inhibitors, followed by a biochemical separation of substrate and product. All assays for the biochemical HTS were initially run in duplicate at a single concentration (10 uM for CYP450 assays and 25 uM for all others). […] Each assay was run with positive and negative controls, and concurrent controls on every plate. The follow-up (secondary) screen tested active chemical-pairs in concentration series, as well as a few additional assays not tested in the primary screen, some selected negative inactives, and several cases re-run in the concentration series for confirmatory purposes.
A word on the AC50: it is the concentration giving half of the maximal activity seen. Consider `CC(C)c1cccc(C(C)C)c1N1C(=O)c2ccc(O)cc2C1=O`, for which the AC50 was 13.6 µM (active).

In the case of `O=C(O)c1cccc(N(Cc2cccnc2)c2ccc(OC(F)F)c(OC(F)F)c2)c1`, the AC50 is 6.01 µM (active).

`Nc1ccc(Nc2ccccc2)cc1`: the AC50 was 7.5 µM (active).

Take `CCOC(=O)COc1ccc2c(c1)CC(NCC(O)c1cccc(Cl)c1)CC2` (configuration not stated): the call was inactive. With `CNS(=O)(=O)c1cc(C(=O)N2CCC(CCN3C4CCC3CC(n3c(C)nc5ccccc53)C4)(c3cccc(F)c3)CC2)c(Cl)cc1F` (configuration not stated), the AC50 was 4.08 µM (active). In the case of `Oc1ccc2c(c1)-c1ccccc1C2`, the molecule was classed as inactive. As to `CCN(C(=O)c1cc(C)cc(OC[C@H](C)Nc2ccncc2)c1)C(C)C`, the half-maximal activity concentration (AC50) was 2.87 µM (active). `CC(=O)OCCC(C)C`: the molecule was classed as inactive. On to `CCOC(=O)c1ccc(C2CCC(NC[C@H](O)COc3ccc(O)c(NS(C)(=O)=O)c3)CC2)cc1` (some centres not stated), for which the result was inactive.

Consider `CCc1cc(SCc2sc(-c3ccc(C(F)(F)F)cc3)nc2CN2CCN(c3ccc(OC)cc3)CC2)ccc1OCC(=O)O`, for which the call was inactive. Turning to `O=P(OC(CCl)CCl)(OC(CCl)CCl)OC(CCl)CCl`, the AC50 is 6.65 µM (active). With `Cn1c(=O)cc(Oc2ccc(F)cc2F)c2cnc(NCC(C)(C)O)nc21`, the outcome was inactive.
